Reference: PubChem BioAssay (Tox21)
Active and inactive are the calls of the source. A call without a number means that no potency is given here. The call rests on the fitted dose curve.

Biological target: Gonadotropin-releasing hormone receptor (Homo sapiens) (UniProt P30968)
Experiment: Human gonadotropin-releasing hormone receptor (GnRHR) small molecule agonists, calcium flux assay in GnRHR-HEK293 cells (AID 1920063); further: nearly all actives have a fitted effect of over 35% in size
Settings: calcium flux fluorescence, agonist mode; series mostly up to 57.6 µM
Method in brief: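 Calcium-dye fluorescence, Ex/Em=480/540, recorded every 1 sec over 3 min after compound addition to GnRHR-HEK293 cells. Cells had been seeded 18 hours earlier and dye-loaded for 1 hour at 37 C. Fifteen concentrations, triplicates.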

Sequence of Gonadotropin-releasing hormone receptor (Homo sapiens) (P30968 whole entry, looked up): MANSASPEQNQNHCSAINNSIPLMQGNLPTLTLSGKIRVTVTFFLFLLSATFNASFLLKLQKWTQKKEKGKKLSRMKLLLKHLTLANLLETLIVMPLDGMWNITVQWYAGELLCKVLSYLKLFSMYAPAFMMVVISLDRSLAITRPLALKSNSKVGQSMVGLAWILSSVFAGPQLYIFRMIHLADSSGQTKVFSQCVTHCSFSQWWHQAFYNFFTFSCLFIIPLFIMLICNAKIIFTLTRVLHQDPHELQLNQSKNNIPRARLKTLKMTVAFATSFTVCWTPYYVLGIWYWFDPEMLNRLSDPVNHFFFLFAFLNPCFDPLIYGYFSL

SMILES	Potency
O=C1C[C@@H]2OCC=C3CN4CC[C@]56c7ccccc7N1[C@H]5[C@H]2[C@H]3C[C@H]46	inactive
O=c1c(C2CC(c3ccc(-c4ccc(Br)cc4)cc3)Cc3ccccc32)c(O)sc2ccccc12 (centres undefined)	inactive
CCCCCCBr	inactive
[O]=[Cd]	inactive
CCC/C(=N\OCC)C1=C(O)CC(CC(C)SCC)CC1=O (centres undefined)	inactive
BrCC(Br)C1CCC(Br)C(Br)C1 (centres undefined)	inactive
C[C@H]1CNCCc2ccc(Cl)cc21	inactive
CCCN(CC)CC1COC2(CCC(C(C)(C)C)CC2)O1 (centres undefined)	inactive
CCOC(=O)N(C)C(=O)CSP(=S)(OCC)OCC	inactive
c1cncc([C@@H]2CCCCN2)c1	inactive
CN(C)c1ccc(N=Nc2ccccc2)cc1	inactive
BrCC(Br)(Br)Br	inactive
N#CC(C#N)=Cc1ccc(O)c(O)c1	inactive
CCCCCOC(=O)c1ccccc1C(=O)OCCCCC	inactive
CC(C)N(C(=O)SC/C(Cl)=C/Cl)C(C)C	inactive
BrCCCCCCBr	inactive
[As]#[In]	inactive
CC(C)CC(C)N (centres undefined)	inactive
Cc1cc(Cl)ccc1O[C@H](C)C(=O)O	inactive
CCCCCCCCCCCCCN1CC(C)OC(C)C1 (centres undefined)	inactive
Clc1ccccc1-c1ccccc1Cl	inactive
CCCCNP(N)(N)=S	inactive

SMILES	Potency
O=C(O)CBr	inactive
Cc1cc(=O)[nH]o1	inactive
C[C@]12CC[C@H]3[C@@H](CCC4=CC(=O)CC[C@@H]43)[C@@H]1CC[C@@H]2OC(=O)CCC1CCCCC1	inactive
C=CCOC(C)=O	inactive
FC(F)(F)c1cccc(C2=CCN(CCc3ccc4ccccc4c3)CC2)c1	inactive
COc1cc(CC(C)N)cc2c1OCO2 (centres undefined)	inactive
CCN(CC)CCOC(=O)C(C)(c1ccccc1)c1ccccc1	inactive
C[C@@H]1CC[C@H]2[C@@H](C)C(=O)O[C@@H]3O[C@@]4(C)CC[C@@H]1[C@]32OO4	inactive
O=[N+]([O-])c1ccccc1CCl	inactive
CC(=O)Nc1cc([As](=O)(O)O)ccc1O	inactive
C=CC(=O)OC	inactive
CCS(=O)(=O)C(C)(C)S(=O)(=O)CC	inactive
O=C1CC[C@@]2(O)[C@H]3Cc4ccc(O)c5c4[C@@]2(CCN3CC2CC2)[C@H]1O5	inactive
CCOC(=O)C(Cl)C(C)=O (centres undefined)	inactive
CCC[CH2][Sn]([CH2]CCC)([O]C(C)=O)[O]C(C)=O	inactive
O=[N+]([O-])C(Br)Br	inactive
CC(Cc1ccccc1)NCc1ccccc1Cl (centres undefined)	inactive
CC(C)Br	inactive
O=C(O)C(Br)CBr (centres undefined)	inactive
C#CC(O)(C=CCl)CC (centres undefined)	inactive
CCc1cccc(C)c1N(C(=O)CCl)[C@@H](C)COC	inactive
O=C(CBr)OCc1ccccc1	inactive
